Fewer than 10 of roughly 1,400 compounds were called active. Another 8% or so got no clear call; they are omitted. Only a sample is shown. A number with no mark means an inactive call. Calls come from the whole dose curve; as a rule, active = well fitted curve in the direction sought with a large enough effect; inconclusive = small, poorly fitted or top-dose-only effect, or another doubt; inactive = no such curve, though single readings can be large or run the other way.
biological target: Transient receptor potential cation channel subfamily V member 1 (Homo sapiens) (UniProt Q8NER1); test: qHTS Assay for Compounds that Act as Potentiators of the Vanilloid Receptor 1: Hit Validation; settings: TRPV1-expressing cells, Fluo-8 calcium influx, capsaicin EC20; series mostly up to 42.1 µM; activity change, positive = potentiation: at the top concentration; for activity change, positive = potentiation: % of control where 0% means no effect
Source text: The transient receptor potential ion channel, family V, number 1, (TRPV1) is one of the most important molecular transducers of painful stimuli and a potential target for analgesic drug development. Although recent clinical trials with orthosteric antagonists have not produced a successful drug because of a hyperthermia side effect and their tendency to block thermal noxious pain, this ion channel is undeniably well placed in the pain pathway, and the idea of blocking pain signals before they enter the CNS is an excellent concept and of proven efficacy when TRPV1 agonists are used. We propose a new approach involving allosteric modulation to impose an activity-dependent constraint within the context of inflammation and tissue damage that would alter the responsiveness of the channel in a way that an orthosteric vanilloid antagonist cannot achieve. We believe that the allosteric modulator approach has not been explored for this target. The main goal of this proposal is to identify additional, new, potent allosteric modulators of TRPV1 that can be used to investigate TRPV1 function. Our recent report provides evidence of proof of concept, but the compounds are just at the edge of utility in terms of potency. […] The question of whether they can be used as analgesic agents is complex, but if suitable compounds are identified then testing for analgesic properties will be conducted. Compounds identified as agonists were re-tested in the primary screen for hit validation. NIH Chemical Genomics Center [NCGC] NIH Molecular Libraries Probe Centers Network [MLPCN] MLPCN Grant: MH089480 Assay Submitter (PI): Michael Iadarola, National Institute of Dental and Cranofacial Research
Upon TRPV1 activation in TRPV1 cells, the channel opens and extracellular cations flow through the channel into the cytosol. A calcium binding dye (Fluo-8) becomes fluorescent when bound to calcium. This dye is pre-loaded into cells and is used as a marker for calcium influx. The amount of accumulated calcium is precisely quantified using the FDSS kinetic reader and the calcium dye. For the HTS assay, freshly prepared cells are plated at a density of 2000/well in 3 ul medium in 1536-well plates and cultured overnight at 35.5C. Cells will be loaded with 1 ul of the homogeneous calcium dye (ABD Bioquest) at room temperature for 40 to 90 minutes. Plates will be loaded into the FDSS kinetic reader and a 1 sec / cycle for 10 second baseline signal will be measured. Compound library will then be added with a pintool at 23 nl and measured kinetically for 3 minutes. This portion of the read is considered the agonist portion of the screen. Following the 3 minutes of incubation, an on board pipettor will deliver 1 ul of capsaicin for a final concentration equal to the EC20. Signal will be measured kinetically for an additional 2 minutes. This portion of the read is considered the allosteric enhancer portion of the screen. The FDSS reader has a standard filter set capable of measuring calcium bound Fluo-8 (ex=480 and em=520 nm).
Potency is the fitted concentration of half-maximal effect.

Transient receptor potential cation channel subfamily V member 1 (Homo sapiens), sequence (Q8NER1 whole entry, looked up): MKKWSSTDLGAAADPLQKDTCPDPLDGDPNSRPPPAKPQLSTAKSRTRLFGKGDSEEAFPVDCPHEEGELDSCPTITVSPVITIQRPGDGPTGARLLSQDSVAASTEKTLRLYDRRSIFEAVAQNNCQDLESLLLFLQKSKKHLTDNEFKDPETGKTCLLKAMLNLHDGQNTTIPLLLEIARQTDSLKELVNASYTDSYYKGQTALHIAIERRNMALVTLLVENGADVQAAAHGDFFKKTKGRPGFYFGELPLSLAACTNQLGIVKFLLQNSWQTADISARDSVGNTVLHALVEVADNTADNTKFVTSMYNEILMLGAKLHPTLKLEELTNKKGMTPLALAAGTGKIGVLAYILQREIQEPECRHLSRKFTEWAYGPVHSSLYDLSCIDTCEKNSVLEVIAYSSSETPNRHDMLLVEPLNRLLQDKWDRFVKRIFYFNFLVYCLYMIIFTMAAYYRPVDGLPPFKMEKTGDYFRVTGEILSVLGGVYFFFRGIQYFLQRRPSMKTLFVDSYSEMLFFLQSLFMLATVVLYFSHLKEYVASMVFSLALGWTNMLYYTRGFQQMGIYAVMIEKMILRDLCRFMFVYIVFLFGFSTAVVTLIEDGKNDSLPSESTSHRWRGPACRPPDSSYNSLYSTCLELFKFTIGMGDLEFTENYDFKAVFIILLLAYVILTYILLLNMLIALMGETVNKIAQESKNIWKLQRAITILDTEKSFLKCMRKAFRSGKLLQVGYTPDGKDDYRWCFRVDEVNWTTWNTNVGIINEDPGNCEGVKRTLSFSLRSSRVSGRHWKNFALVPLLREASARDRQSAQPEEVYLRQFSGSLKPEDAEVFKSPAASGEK

SMILES | activity change, positive = potentiation [%] | Potency
CSCCCN1CC[C@@H](N2CCN(c3ccccc3F)CC2)[C@H](O)C1 | 12.5 | 
O=C(Cn1c(NCCCO)nc2ccccc21)c1ccc(Cl)cc1 | -7.03 | 
CCCCCC(=O)NC(NC(=S)N1CCOCC1)C(Cl)(Cl)Cl (centres undefined) | -38.2 | 
CCCCn1c(=O)[nH]c(=O)c2c1nc(-c1ccc(OC)c(Br)c1)n2CC(C)C | -3.67 | 
Cc1cc(NS(=O)(=O)c2ccc(NC(=O)COc3ccc(Cl)cc3)cc2)no1 | -10.6 | 
Cc1cccc(C)c1OCC(=O)Nc1cccc(S(=O)(=O)N2CCCC2)c1 | -3.66 | 
CCN1C(=O)[C@@H]2[C@H](C1=O)[C@@H]1C(=O)Nc3ccccc3C(=O)N1[C@@H]2c1ccc(Br)cc1 | 2.73 | 
CCc1ccccc1NC(=O)CCC(=O)c1cccs1 | 0.167 | 
Cc1ccc(NC(=O)CCn2nc(C)cc2C)cc1 | -6.67 | 
CN(Cc1ccccc1Cl)C(=O)c1cc2ccccc2o1 | -15 | 
Cc1ccc2c(c1)[C@H]1[C@H](CO2)[C@H](c2ccccc2)[C@]2(C)C(=O)Nc3cc(Cl)ccc3C(=O)N12 | 3 | 
CC(=O)c1cccc(NC(=S)NCCc2ccc(Cl)cc2)c1 | -37.8 | 
Cc1oc(-c2cccs2)nc1CS(=O)CC(=O)NCCc1ccccc1 (centres undefined) | -3.43 | 
COc1ccc(S(=O)(=O)N2CCCC2)cc1C(=O)O | -4.69 | 
Cc1ccc(NC(=O)c2cc(S(=O)(=O)N3CCOCC3)ccc2F)c(C)c1 | -31.2 | 
CCc1cccc(C)c1NC(=S)N(CCCN1CCN(C)CC1)Cc1cccs1 | -8.28 | 
CCc1ccc(NC(=O)c2ccc(S(=O)(=O)NCc3cccnc3)cc2)cc1 | -35.4 | 
CCc1ccc(/C=C2/SC(N3CCOCC3)=NC2=O)cc1 | -37.3 | 
CCOC(=O)/C=C1\CN(CCC(C)C)S(=O)(=O)c2ccccc21 | -8.51 | 
COc1ccc([C@@H]2CC=C(C(=O)O)[C@H](c3cccc(Cl)c3)N2S(=O)(=O)c2ccc(Cl)cc2)cc1 | -6.72 | 
CC(=O)c1c[nH]c(C(=O)NCc2ccccc2Cl)c1 | 7.13 | 
Nn1c(Cc2ccccc2)nc2cc(Cl)ccc2c1=O | -8.59 | 
Cc1cc(C)cc(Oc2nc3ccccn3c(=O)c2/C=C(\C#N)C(=O)NC2CCS(=O)(=O)C2)c1 (centres undefined) | -10.1 | 
CCn1c(Cc2c(C)[nH]c3ccccc23)nnc1SCC(=O)NCc1ccccc1 | 12.1 | 
CCOC(=O)N/N=C1\CCS(=O)(=O)c2ccc(Cl)cc21 | 4.78 | 
O=C(CSc1nnc(Cc2ccccc2)o1)NC1CC2CCC1C2 (centres undefined) | 6.43 | 
Cc1ccc(/C=C2\CCC3=C2OC(N)=C(C#N)C3c2ccc(C)cc2)cc1 (centres undefined) |  | 8.05 µM (active)

SMILES | activity change, positive = potentiation [%] | Potency
CCCCOc1ccc(C(=O)Nc2cccc(-n3cnnn3)c2)cc1OC | -34.7 | 
CCN(CC)CCN(Cc1cc2cc(C)ccc2[nH]c1=O)C(=O)Nc1ccccc1OC | -7.28 | 
CC(C)(C)c1ccc(C(=O)NNC(=O)C2CCCCC2)cc1 | -33.1 | 
COc1ccccc1Nc1ncnc2c1cnn2-c1cccc(C)c1 | -37.7 | 
CC(C)c1ccc(OCC(=O)Nc2ccncc2)cc1 | -38.4 | 
COc1ccc(NC(=O)CCCSc2nc(-c3ccco3)cc(C(F)(F)F)n2)cc1OC | -38.7 | 
CCN(CC)S(=O)(=O)c1ccc(/C=C/C(=O)Nc2cccc(F)c2)cc1 | -36.7 | 
COc1ccc(NC(=O)c2ccc(Br)c(S(=O)(=O)N3CCOCC3)c2)cc1 | -24.8 | 
CCOC(=O)[C@H]1[C@H]2COc3ccc(Cl)cc3[C@@H]2N2C(=O)c3ccc(C)cc3NC(=O)[C@@]12C | -38.4 | 
CC(C)C[C@H](NC(=O)c1nc[nH]c1C(=O)N1CCC(C)CC1)C(=O)OCc1ccccc1 | -10.6 | 
C=C(C(=O)Nc1ccccc1)c1ccc(C)cc1 | -6.44 | 
COc1cccc(CNC(=S)Nc2cccc(Cl)c2C)c1 | -38.9 | 
Cc1ccccc1C(=O)Nc1nnc(-c2ccc(C(C)(C)C)cc2)s1 | -7.15 | 
CC(C)NC(=O)COC(=O)c1ccc(O)cc1 | -9.92 | 
CCOC(=O)C(C(=O)OCC)c1cc(Br)c2noc3c2c1C(=O)c1ccccc1-3 |  | 3.6 µM (active)
CC(=O)Nc1cccc(NC(C)=O)n1 | -5.38 | 
O=S(=O)(c1ccc2c(c1)OCCO2)N1CCN(c2cccc(Cl)c2)CC1 | 4.01 | 
C=CCOc1c(Br)cc(CNc2ccc3[nH]c(=O)[nH]c3c2)cc1OCC | -25.8 | 
CCN1C(=O)[C@@H]2[C@@H](c3ccc(-c4ccc(F)cc4)cc3)N3CCCC[C@@]3(C(=O)OC)[C@@H]2C1=O | -8.18 | 
O=C(NNC(=O)c1cccc(O)c1)Nc1ccc([N+](=O)[O-])cc1 | 3.43 | 
COCCNC(=O)CCc1c(C)nc2c(c(C)nn2-c2ccc(C)cc2)c1C | -38.5 | 
CN1CCN(S(=O)(=O)c2ccc(NC(=O)c3ccc(F)cc3)cc2)CC1 | -2.3 | 
CC(C)(C)C(=O)NNC(=O)c1ccc(Oc2cc(Cl)cc(Cl)c2)o1 | 0.968 | 
COc1ccc(Cn2nc(-c3ccccc3)c(N3CCCCC3)cc2=O)cc1 | -39.1 | 
COc1ccc(CNC(=O)CCSc2ccc(F)cc2)cc1OC | -34.4 | 
CCOC(=O)c1c(C)[nH]c(C)c1C(=O)CN1C(=O)NC(CC(C)C)C1=O (centres undefined) | 0.659 | 
N=C1/C(=C\c2ccc(-c3ccc(C(=O)O)cc3)o2)C(=O)N=C2SC=C(c3ccccc3)N12 | 24.5 | 

— PubChem BioAssay AID623959 (National Center for Advancing Translational Sciences (NCATS), 2012)
